# Whole data set: some 33,000 sequences, median “E-score (-0.5 to 0.5)” near -0.043, cut for the highest 2% near 0.37. The sample holds the highest values, similar sequences and a random draw of the others, so the mix is not that of the screen.
# Target: T1, Upc2 (UniProt Q12151)
# T1 sequence: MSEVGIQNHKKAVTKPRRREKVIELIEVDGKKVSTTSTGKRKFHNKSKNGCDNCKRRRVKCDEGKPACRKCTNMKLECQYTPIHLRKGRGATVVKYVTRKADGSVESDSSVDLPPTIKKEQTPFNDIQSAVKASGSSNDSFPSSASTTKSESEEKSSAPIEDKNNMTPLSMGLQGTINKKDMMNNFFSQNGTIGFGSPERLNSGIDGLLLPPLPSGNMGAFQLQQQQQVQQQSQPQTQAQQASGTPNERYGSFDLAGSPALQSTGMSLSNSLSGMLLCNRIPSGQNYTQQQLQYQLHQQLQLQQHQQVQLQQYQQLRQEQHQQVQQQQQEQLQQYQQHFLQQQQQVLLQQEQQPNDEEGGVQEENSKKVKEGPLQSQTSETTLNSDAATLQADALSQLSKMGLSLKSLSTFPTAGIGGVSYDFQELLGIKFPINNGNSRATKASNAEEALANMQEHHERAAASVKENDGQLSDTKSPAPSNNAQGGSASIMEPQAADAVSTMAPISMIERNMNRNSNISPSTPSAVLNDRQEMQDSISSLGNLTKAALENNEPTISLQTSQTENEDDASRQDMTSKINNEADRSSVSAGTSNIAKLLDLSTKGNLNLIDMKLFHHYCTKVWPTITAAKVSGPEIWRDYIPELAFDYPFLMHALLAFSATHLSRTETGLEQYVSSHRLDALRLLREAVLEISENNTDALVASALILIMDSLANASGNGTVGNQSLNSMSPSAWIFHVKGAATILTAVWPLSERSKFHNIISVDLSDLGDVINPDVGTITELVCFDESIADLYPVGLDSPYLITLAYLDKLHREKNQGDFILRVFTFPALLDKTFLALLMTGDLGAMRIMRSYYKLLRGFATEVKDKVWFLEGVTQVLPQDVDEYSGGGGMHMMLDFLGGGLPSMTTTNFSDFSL
# Experiment: PBM E-score (8-mer binding enrichment) (E-score (-0.5 to 0.5)); higher = stronger / more preferred TF binding
# Settings: protein concentration: 200 nM; construct: GST-full length
# Procedure, shortened: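 E-scores (a modified Wilcoxon-Mann-Whitney statistic) were assigned by the Universal PBM Analysis Suite to every ungapped eight-base word pooled with its reverse complement. The input came from universal all-10-mer Agilent arrays made double-stranded by primer extension and probed with GST-tagged yeast transcription factors at about 100-200 nM. Fluorescent anti-GST detected bound protein, and masliner normalised the scans.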
row,Sequence,PBM E-score
1,CTAGAGCA,-0.192
2,CCGAGTCC,-0.0483
3,GTTTCGTA,0.446
4,AGACGGCG,-0.0186
5,GGATGGAA,-0.0401
6,CCACGACA,-0.131
7,CAGATGGC,-0.0004
8,ACCGAGAT,0.126
9,ACAATCCA,-0.0823
10,GACGAGCC,-0.00056
11,CACAGGGA,-0.233
12,AGATCGTG,0.0463
13,GGTACACC,0.0641
14,CGGAACAA,0.0835
15,GGCAGTTA,-0.21
16,ACACGAAA,0.197
17,AGATGGCC,-0.176
18,CCAGTACC,0.0225
19,GATACGTA,0.254
20,ATCGTAGC,0.356
21,AAACGACT,0.456
22,ACCCTCTC,-0.197
23,AGACGAGG,0.215
24,AACGCAAT,0.138

row,Sequence,PBM E-score
1,CCTACAGC,-0.334
2,ACCGACAT,0.199
3,GCGGTATA,0.151
4,TCCTCAAA,-0.24
5,AAACGAGC,0.489
6,AGGCGTGA,-0.00507
7,GGTACAAA,0.0128
8,TGGCGTAA,0.0743
9,AGCGAGCT,0.225
10,CCGTACGG,0.374
11,CCGTCCAC,-0.0949
12,CATACGAC,0.466
13,ACAACACT,0.0862
14,GGCTGTGA,-0.125
15,CGTATGTC,0.353
16,CCTCAGTA,-0.0614
17,CCTGTACA,-0.0382
18,ACTGTACG,0.433
19,CGTAAGAG,0.316
20,CACTAGCC,-0.0426
21,CTATAAGA,0.247
22,CTAAGCTC,-0.201
23,ATTTCTTC,-0.026
24,GCATCGTA,0.429

row,Sequence,PBM E-score
1,ACCGTAAG,0.185
2,AGCGTGAA,-0.0302
3,CACGAACG,0.343
4,CAGGGTAA,-0.14
5,GGGTATAC,0.255
6,ATGGGTTA,-0.00164
7,TACGAACA,0.452
8,CCGTATCC,0.331
9,CGCTTACG,0.372
10,AAAGGAGC,-0.113
11,ATCAAATC,-0.078
12,ATTTCGTG,0.0688
13,ATACGACC,0.474
14,CGCTTACC,0.301
15,ATAGTATG,0.0124
16,GTGTCGGA,0.0733
17,AGTACCAC,-0.0837
18,CAACGACG,0.296
19,GTTCGTTA,0.403
20,TCGCATCA,0.209
21,ACATACGG,0.354
22,ACGAAACT,0.382
23,GGTACCGA,0.0871
24,GATCGTAA,0.396

row,Sequence,PBM E-score
1,AACGACCG,0.403
2,CAACGAGA,0.314
3,CGATATCG,0.244
4,AGCTACGA,0.34
5,AACGATAT,0.39
6,GACGTACA,0.305
7,GATCACGA,-0.00109
8,CGAAACCA,0.201
9,GGCTGATA,-0.0951
10,CGTGCTTC,0.014
11,AGGTACGC,0.163
12,CAAACGAG,0.484
13,AGCCAAAA,-0.178
14,ACGAGTAT,0.376
15,CAGTGCAC,-0.136
16,CGTTACAA,0.0563
17,ATGGAGCA,-0.0645
18,AAACGAGG,0.481
19,GTGAACTA,0.142
20,CCGACAGG,-0.0268
21,CGTACAGA,0.41
22,CTTCGTGC,-0.0549
23,ATACGGCA,0.422
24,GGTATATA,0.152

row,Sequence,PBM E-score
1,GTGCCAAC,-0.0672
2,CAGATACC,-0.184
3,CACGAGTG,0.0785
4,GACGTAGA,0.054
5,ATCGTTTC,0.401
6,GGACATTA,0.01
7,CAAAAGCA,0.0182
8,CTCGTTGC,0.356
9,ACCATACA,-0.0345
10,ATCCAGCG,-0.0436
11,AGTCTATC,-0.159
12,GAATTAGC,-0.0225
13,GTACGAAC,0.467
14,AAGCCAGA,-0.2
15,CGACTTTC,0.0358
16,CCCCTCTC,-0.185
17,GAGTCGGA,-0.0556
18,AGTCGAGC,-0.152
19,CATACCCC,-0.0287
20,GATACGGC,0.324
21,AGCAAGCT,-0.253

# Reference: the supplement of paper PMC3334620
